The sample as a whole holds a higher share of hits than the screen did.
HTT prom inh: HTT promoter inhibition. HEK293 HTT promoter firefly luciferase reporter, 24 h. Potency, µM (series often up to 57.5 µM), inactives show at the highest dose activity change, negative = inhibition, hits mostly inhibitors. 0.93% of 48,000 active; further: nearly all actives have a fitted effect of over 50% in size
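Firefly luciferase signal from promoter-reporter HEK293 cells was scaled between vehicle (0%) and zero RLU (-100%). Compounds were tested at final concentrations of up to 57.5 uM over 24 h at 37 degrees C. PTC124 at 50 uM final served as control inhibitor.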
NTMT1 inhibitor: NTMT1 methyltransferase inhibition. Q9BV86. NTMT1 MTase-Glo SAH luminescence, purified enzyme. Potency, µM (titrated, usually from 114 µM), for the others: at the top dose activity change, negative = inhibition, usual class: inhibitors. 2.5% of 59,000 active. AID 1645870;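 further: plate controls were DMSO vehicle for no effect and no enzyme for full effect; nearly all actives have a fitted effect of over 65% in size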
Target sequence (Q9BV86 whole entry, looked up): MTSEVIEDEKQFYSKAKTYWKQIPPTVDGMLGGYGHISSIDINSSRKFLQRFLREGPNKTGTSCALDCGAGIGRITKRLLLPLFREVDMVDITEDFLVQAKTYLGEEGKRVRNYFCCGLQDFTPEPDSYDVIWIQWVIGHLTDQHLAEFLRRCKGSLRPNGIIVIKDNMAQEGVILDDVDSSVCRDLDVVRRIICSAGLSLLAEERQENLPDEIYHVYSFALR
HTT-AS act: activates huntingtin-antisense promoter activity; HEK293 HTT-AS promoter firefly luciferase reporter, 24 h; response scale: percent change from vehicle, -100% = no light; Potency, µM (doses to about 57.5 µM), for the others: top-dose activity change, positive = activation, most hits filed as activators; 0.24% of 48,000 active; further: nearly all actives have a fitted effect of over 55% in size
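Firefly luciferase signal from promoter-reporter HEK293 cells was scaled between vehicle (0%) and zero RLU (-100%). Compounds were tested at final concentrations of up to 57.5 uM over 24 h at 37 degrees C. PTC124 at 50 uM final served as control inhibitor.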
An asterisk follows results filed as active; ? = inconclusive; · = no result given; ! = a repeat was not active; [ ] = remark or other dose. The call rests on the fitted dose curve; in most records, active means well fitted curve in the direction sought with a large enough effect; inconclusive means small, poorly fitted or top-dose-only effect, or another doubt; inactive means no such curve, though single readings can be large; an effect the other way counts as inactive or inconclusive. Potency means the concentration at half of the fitted maximal effect.

SMILES	HTT prom inh	NTMT1 inhibitor	HTT-AS act
O=C(CCCCSc1nnc(-c2cccc3ccccc23)o1)Oc1ccc(F)cc1	·	13.7%	·
COc1cc(C)c(C(=O)O[C@H]2[C@@H](O)[C@H](n3ccc(=O)[nH]c3=O)O[C@@H]2CO)c(OC)c1	·	4.6%[29.8 µM]	·
O=C(O)c1ccc(-c2noc(-c3cccc(Cl)c3)n2)cc1	·	-17.8%	·
O=C1NC(=O)C(c2ccccc2[N+](=O)[O-])=C1Nc1ccc(O)c(Cl)c1	-18.3%	44.7µM*!	-28.2%
COCCNC(=O)Cn1nc(C)c2c(C)n(-c3ccc(C)cc3)nc2c1=O	-13.4%	0.0%	-26.6%
CC(=O)C1=CCC2C3CCC4CC(O[C@@H]5O[C@H](CO)[C@@H](O[C@@H]6O[C@@H](C)[C@H](O)[C@@H](O)[C@H]6O)[C@H](O)[C@H]5O[C@@H]5O[C@H](CO)[C@@H](O)[C@H](O)[C@H]5O)CCC4(C)C3CCC12C (stereo not given in full)	·	-11.1%[12.6 µM]	·
CC(C)(C)c1ccc(NC(=O)C2CCCN(c3cnccn3)C2)cc1 (stereo not given)	-8.3%	89.1µM*	19.0%
O=[N+]([O-])c1ccccc1NCc1ccc(O)c2ncccc12	·	-4.9%	·
COc1cc2nc(N3CCCC3)nc(NCCCCCN3CCCC3)c2cc1OC	·	31.6µM*	·
O=C(Nc1ccc(N(Cc2ccsc2)C(=O)Cn2nnc3ccccc32)cc1)C1CC1	·	7.4%[57.5 µM]	·
Nc1ccc(O)c(C(=O)O)c1	-2.9%	39.8µM*	-6.5%
CC(C)Oc1ccc(CCNC(=O)c2cc3sccc3n2Cc2ccccc2)cc1OC(C)C	·	16.8%	·
CCc1cccc(CC)c1-n1c(C=C(C)C)c(C(=O)N2CCNCC2)cc(-c2nc(-c3ccc(C(F)(F)F)cc3)cs2)c1=O	·	12.2%[29.8 µM]	·
Cc1nnc(N2CCN(C(=O)Nc3cccc(C(F)(F)F)c3)CC2)c2nn(-c3ccccc3)c(C)c12	-21.8%	-1.7%	-5.8%
CC(=O)c1ccc(N2CCN(C(=O)Nc3cn(CC(C)C)c(=O)c4ccccc34)CC2)cc1	2.1%	1.1%	-5.8%
CC(C)C[C@H](C(=O)O)c1cc(-c2ccc(C(F)(F)F)cc2)cc(-c2ccc(C(F)(F)F)cc2)c1	·	-17.3%[57.5 µM]	·
O=C(O)c1ccc(Nc2nc3ccccc3n3cnnc23)cc1	27.9%	12.6µM*	?
CC(C)CCC[C@@H](C)[C@H]1CC[C@H]2[C@@H]3CC=C4C[C@@H](OC(=O)NCCN(C)C)CC[C@]4(C)[C@H]3CC[C@]12C	·	22.4µM*	·
N#C/C(=C\c1ccc(-c2ccccc2C(=O)O)o1)c1nc2ccccc2[nH]1	-36.2%	11.8%	-53.7%
O=C(CN1C(=O)C2(SCC(=O)N2c2ccccc2)c2ccccc21)NCc1ccccc1 (stereo not given)	-22.4%	89.1µM*	-8.4%
CCOc1ccc(C2C(C(=O)Nc3ccccc3)=C(C)Nc3nc(SCc4cccc(OC)c4)nn32)cc1 (stereo not given)	6.1%	7.3%	4.1%
Cc1cc(Nc2ccc(Cl)cc2)n2cnnc2n1	-6.3%	5.7%	-4.3%
Cc1ccc(NS(=O)(=O)c2cc(Br)cc3c2N(C(=O)C2CC2)CC3)cc1C	5.62µM*	0.8%	-61.8%
Cc1ccc(-c2csc(NC(=O)c3ccccc3NS(=O)(=O)c3ccc(C)cc3)n2)cc1	·	9.9%	·
COc1cc2c3c(n(CCCN4CCOCC4)c(=O)c2cc1OC)-c1cc2c(cc1C3=O)OCO2	·	8.7%	·
SMILES	HTT prom inh	NTMT1 inhibitor	HTT-AS act
C=C1C(=O)O[C@H]2[C@H]1CC/C(C)=C/CC[C@@]1(C)O[C@@H]21	·	16.2%[57.5 µM]	·
Cc1cccc(-n2ncc3c(Nc4c(C)cc(C)cc4C)ncnc32)c1	?	?	-22.7%
Nc1nnc(SCC(=O)Nc2ccc(Cl)cc2)s1	-19.5%	12.7%	16.4%
Cc1cc(CO)c(O)c(C(=O)CC2CC(=O)NC(=O)C2)c1	·	9.5%[57.5 µM]	·
COc1cc2nc(-c3cc(F)ccc3O)nc(N[C@@H]3CNC[C@H]3C(C)(C)O)c2cc1OC	·	28.2µM*	·
O=S(=O)(c1cccc2c(I)cccc12)N1CCCNCC1	·	39.8µM*!	·
OCCN1CCN(CCCN2c3ccccc3Sc3ccc(C(F)(F)F)cc32)CC1	-14.7%	31.6µM*!	-28.7%
CCOC(=O)C(CCc1ccccc1)NC(C)C(=O)N1C(=O)N(C)CC1C(=O)O (stereo not given)	·	0.4%[57.5 µM]	·
CC(C)(C[C@@](O)(Cc1cc2ccncc2[nH]1)C(F)(F)F)c1cc(F)ccc1O	·	-0.6%[57.5 µM]	·
COc1ccccc1C(=O)N1c2ccccc2C(C)(c2ccc(Cl)cc2)CC1(C)C (stereo not given)	25.1µM*	-1.4%	-50.1%
CC1=C(C(=O)Nc2ccc(Cl)cc2)C(c2ccccc2)n2ncc(C(=O)Nc3ccccc3)c2N1 (stereo not given)	25.1µM*	12.6%	-55.0%
O=C(O)c1ccc2cc(-c3ccc(O)c(C45CC6CC(CC(C6)C4)C5)c3)ccc2c1	-18.1%	50.1µM*!	-8.9%
CCOc1ccc(Cn2c(=O)oc3ccccc32)cc1	8.4%	-3.8%	-6.6%
O=C1CCC(c2ccccc2)(C2CCN(Cc3ccc(I)cc3)CC2)C(=O)N1 (stereo not given)	·	-20.2%[57.5 µM]	·
Cc1csc(CNc2ncnc3cc(-c4ccc5c(c4)OCO5)ccc23)n1	·	-0.4%	·
CC(C)(C)c1ccc(SC2=NS(=O)(=O)c3ccccc32)cc1	·	-2.5%	·
COc1ccc(/C=C/C(=O)O[C@@H]2[C@@H](O)[C@H](C)O[C@@H](OC3C4C=COC(O[C@@H]5O[C@H](CO)[C@@H](O)[C@H](O)[C@H]5O)C4C4(CO)OC34)[C@@H]2O)cc1OC (stereo not given in full)	·	14.4%[12.6 µM]	·
Cc1cc(-c2nnc3n2CCCC3)c(C)n1-c1ccccc1	·	21.8%	·
Cc1onc(-c2ccc(F)cc2)c1COc1ccc(C(=O)N2CCS(=O)(=O)CC2)cn1	·	-9.8%	·
CCCCCCCCCCCCCC[N+](C)(C)C	?	?	-27.4%
CC(=O)O[C@@H]1c2c(C)coc2C(=O)[C@@]23O[C@@H]2CC[C@H](C)[C@@]13C	·	4.6%[57.5 µM]	·
COc1cccc(-n2c(-c3ccco3)nc3c(cnn3-c3ccc(Cl)cc3)c2=O)c1	?	4.8%	-31.9%
CCCCCCCCCCCCCCCC[N+](C)(C)CC	?	25.1µM*	-40.8%
Cc1cc(-c2ccc(C)c(S(=O)(=O)N3CCOc4ccc(Cl)cc43)c2)on1	28.2µM*	-6.2%	-34.6%
c1ccc2c(-c3cnn4cc(-c5ccc(OCCN6CCOCC6)cc5)cnc34)ccnc2c1	·	-15.0%[57.5 µM]	·
SMILES	HTT prom inh	NTMT1 inhibitor	HTT-AS act
O=C(NCCN1CCC(n2c(=O)[nH]c3ccccc32)CC1)c1cc2cc(F)ccc2[nH]1	·	-5.4%[57.5 µM]	·
Cc1ccc(OCCn2c(CCNC(=O)C3CCNCC3)nc3ccccc32)cc1	·	-2.6%[57.5 µM]	·
CC(C)c1onc(-c2c(Cl)cccc2Cl)c1COc1ccc(/C=C/c2cccc(C(=O)O)c2)c(Cl)c1	·	31.6µM*	·
N#CC(c1ccnc(OCc2ccc(CN3CCOCC3)cc2)n1)c1nc2ccccc2s1 (stereo not given)	·	1.3%[57.5 µM]	·
O=C(O)c1cccc(C(=O)CCC2OC(n3cnc4c(=O)[nH]cnc43)C(O)C2O)c1 (stereo not given)	·	8.0%[29.8 µM]	·
Cc1c(C(=O)N(C)CC2CCCO2)[nH]c2c1C(=O)CC(c1ccco1)C2 (stereo not given)	·	-14.0%	·

Source: PubChem (National Center for Advancing Translational Sciences (NCATS))
